Screening data deposited in PubChem BioAssay by National Center for Advancing Translational Sciences (NCATS).
KB-V1 cytotox – KB-V1 MDR subline cytotoxicity | KB-V1 MDR cells viability, CellTiter-Glo, 72 h | Potency, µM (series often up to 46.1 µM), actives largely listed as cytotoxic | hit rate 3.4% among 400,000; also: nearly all actives have a fitted effect of over 60% in size
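Luminescent ATP read-out (CellTiter-Glo, 10 min) measures survival of drug-selected KB-V1 MDR cells after 72 h, 37 degrees C compound exposure. Medium: phenol-red-free DMEM, 10% FBS. Values from fitted concentration-response curves.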
TDP1 cell noCPT – qHTS for Inhibitors of human tyrosyl-DNA phosphodiesterase 1 (TDP1): qHTS in cells in absence of CPT; DT40 Tdp1-/- hTDP1 cells, no CPT, ATP luminescence, 48 h; Potency, µM (top dose mostly 46.2 µM), without a hit: at the highest dose activity change, negative = growth inhibition, actives largely listed as inhibitors; hit rate 15% among 420,000; also: nearly all actives have a fitted effect of over 55% in size
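Cells were dispensed at 400 per well, compounds added by pin tool, plates incubated ≥48 hr at 37 °C, then CellTiter-Glo added for 30 min at room temperature before luminescence reading. Line: DT40 Tdp1-/- complemented with hTDP1; camptothecin omitted.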
HT1080 IDH1KD tx – toxicity to HT-1080 IDH1 knockdown cells (counter line); hit rate 2% among 360,000; AID 686971; Potency, µM (series often up to 46.1 µM), for inactives: top-dose activity, negative = toxicity, actives largely listed as cytotoxic; HT-1080 IDH1 knockdown viability, ATP luminescence, 48 h;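 also: 0% = DMSO wells and -100% = cell-free medium wells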
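Cytotoxicity counter-line: IDH1KD HT-1080, 48 h, CellTiter-Glo. Curves classed by r2, magnitude and activity.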
DT40 TDP1 CPT – growth inhibition of DT40 Tdp1-/-;hTDP1 cells with camptothecin (screen for TDP1 inhibitors). chicken DT40 Tdp1-/-;hTDP1 cells + 20 nM CPT, ATP luminescence, 48 h. Potency, µM (highest dose often 46.2 µM), for inactives: top-dose activity change, negative = growth inhibition, actives largely listed as inhibitors. hit rate 12% among 420,000; also: nearly all actives have a fitted effect of over 55% in size
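Cell growth measured by CellTiter-Glo luminescence after a minimum 48 h, 37 C compound exposure with 20 nM CPT in Tdp1-knockout DT40 cells stably expressing hTDP1, seeded 400/well; qHTS titration format.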
KB-3-1 cytotox – KB-3-1 parental cell cytotoxicity; KB-3-1 viability, CellTiter-Glo ATP luminescence, 72 h; Potency, µM (top dose mostly 46.1 µM), most hits filed as cytotoxic; hit rate 1.4% among 400,000; AID 1347075; also: nearly all actives have a fitted effect of over 60% in size
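Cells are dispensed, compounds pinned in, plates held at 37 °C for 72 h, then CellTiter-Glo is added and luminescence read after 10 minutes. Cell line: parental KB-3-1 in phenol-red-free DMEM, 10% FBS.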
HT1080NT lethal – kills 2HG-producing HT-1080-NT fibrosarcoma cells; HT-1080-NT fibrosarcoma viability, CellTiter-Glo ATP luminescence, 48 h; Potency, µM (doses to about 46.1 µM), without a hit: at the highest dose activity, negative = less viability, usual class: cytotoxic; hit rate 1.6% among 360,000; AID 686970;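 also: NT is the 2HG producing partner of a matched IDH1 knockdown line; 0% = DMSO-treated cells and -100% = media-only wells without cells; nearly all actives have a fitted effect of over 55% in size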
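Viability by CellTiter-Glo luminescence after 48 h compound exposure at 37C of HT-1080-NT cells (750/well, RPMI, 5% FBS). % activity scaled between DMSO wells and medium-only wells, then curve-fitted and categorized by curve class.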
Active calls of the source: *; i = inactive; ? = inconclusive; . = not tested or not shown; [ ] = dose if it differs, or a comment. Only some compounds are listed: those with a hit (about 19% of all), similar ones and a draw of the others. Calls follow the shape of the dose curve; as a rule, active = well fitted curve in the direction sought with a large enough effect; inconclusive = small, poorly fitted or top-dose-only effect, or another doubt; inactive = no such curve, though single readings can be large; an effect the other way counts as inactive or inconclusive. Unless noted, % is scaled to controls: 0 for no effect and ±100 for the full control effect; potency is read from the fitted curve at half-maximal effect.

SMILES	KB-V1 cytotox	TDP1 cell noCPT	HT1080 IDH1KD tx	DT40 TDP1 CPT	KB-3-1 cytotox	HT1080NT lethal
O=C1CN(C(=O)Cc2ccc(F)cc2)C(c2ccccc2)c2cc(Br)ccc2N1 (stereo not given)	i	?	.	?	i	.
COc1ccc2ccccc2c1/C=N/n1cnnc1	i	?	-0.7%	20.5%	i	0.9%
COc1ccc(-c2nnc(C3CCN(C(=O)c4ccccc4F)CC3)o2)cc1	i	4.61µM*	.	5.17µM*	i	.
CC(=O)c1ccc(N2CCN(S(=O)(=O)c3ccc4c(c3)CC(C)N4C(C)=O)CC2)cc1 (stereo not given)	8.2µM*	7.31µM*	?	23.1µM*	?	?
CC(=O)NC12CC3CC(C1)CC(C(=O)N1CCN(S(=O)(=O)c4cccc(C(F)(F)F)c4)CC1)(C3)C2	i	?	-3.0%	7.31µM*	i	-1.5%
COc1ccc(-c2cc(C(F)(F)F)n3nc(C(=O)N4CCCCC4)cc3n2)cc1OC	10.3µM*	18.4µM*	-6.1%	18.4µM*	?	0.7%
COc1c2occc2c(OC)c2c(=O)cc(C)oc12	i	?	-1.5%	?	i	-0.4%
COc1ccc(CCN2CCCn3c2nc2c3c(=O)n(CC(C)C)c(=O)n2C)cc1OC	i	13µM*	-9.7%	20.6µM*	i	0.3%
Oc1ccccc1C=NCc1ccccc1	.	?	.	4.8%	.	.
Cc1ccc(NCSc2ccc(Cl)cc2)cc1	?	?	-24.3%	?	i	-25.2%
Cc1cnc(C(=O)OCC(=O)c2ccc(C)s2)cn1	i	-17.1%	-8.3%	7.1%	i	0.8%
Cc1ccc(S(=O)(=O)NCc2csc(C)n2)cc1	i	-9.0%	-1.6%	5.8%	i	14.7%
CC(CN(C)C)C(C)(O)Cc1ccc(Cl)cc1 (stereo not given)	.	-10.1%	.	-24.8%	.	.
Cn1c(-c2ccc(F)cc2)cnc1NCc1ccc(F)cc1F	i	?	-0.4%	-3.8%	i	-0.8%
CCN(C(=O)COc1ccc(F)cc1Br)c1c(N)n(Cc2ccccc2)c(=O)[nH]c1=O	i	9.0%	5.4%	-2.9%	i	9.2%
Cc1ccc(C)c(N2CCN(C(=O)c3ccc(Cn4c(=S)[nH]c5ccc(N6CCOCC6)cc5c4=O)cc3)CC2)c1	i	14.6µM*	6.9%	?	i	-0.8%
CC(C)CNc1ncnc2c1sc1nc(N3CCOCC3)c3c(c12)CC(C)(C)OC3	i	10.3µM*	7.1%	?	i	11.8%
CCCCn1c(N)c(N(CCOC)C(=O)CSCc2ccc(Cl)c(Cl)c2)c(=O)[nH]c1=O	i	?	-0.3%	-25.6%	i	-2.4%
Cc1cccc(N2CCN(S(=O)(=O)c3ccc4c(c3)CC(C)N4C(=O)C3CC3)CC2)c1C (stereo not given)	i	23.1µM*	-1.1%	?	?	?
COc1cc(C2C3=C(COC3=O)Oc3cc4c(cc32)OCO4)ccc1OC(C)=O (stereo not given)	2.06µM*	1.84µM*	5.8µM*	1.64µM*	0.82µM*	?
CCOC(=O)c1cc(-c2ccccc2)n(-c2cccc(C(=O)Nc3ccc(OC)cc3)c2)c1C	i	?	.	?	i	.
CN(CCOc1ccc(Cl)cc1)C(=O)c1cc([N+](=O)[O-])ccc1N1CCOCC1	?	11.6µM*	2.6%	20.6µM*	i	-2.1%
Cc1cc(C)c(S(=O)(=O)N2CCN(C(=O)c3ccc4c(c3)OCO4)CC2)c(C)c1	?	?	-20.9%	-20.4%	i	-27.8%
Fc1ccccc1NC(=S)N/N=C/c1ccccc1Br	i	?	7.08µM*	?	i	7.08µM*
Clc1cccc(Cc2c(-c3ccco3)nc3ccc(Cl)cn23)c1	i	23.1µM*	18.4µM*	20.6µM*	i	23.1µM*
